Hit rate of the full screen: of about 220,000 compounds, about 2,000 (0.91%) were called active. Inconclusive results (about 2%) are left out. Not all results are given here. Measured potencies and affinities stand elsewhere. A number with no mark means an inactive call. Cut-off read from the data, not from the text of the source: inconclusive = inhibition above about 80% without an active follow-up result; inactive = below that; test concentration not stated here.
Experiment: M. tuberculosis H37Rv growth inhibitors, H37Rv strain (AID 1626);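 note: bacteria incubated seven days before Alamar blue readout; 0% = bacteria only wells and 100% = bacteria with antibiotic wells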
Settings: stronger effect = higher value, concentration not given here
In the case of `CCOC(=O)c1ccc(N=Nc2c(C)c(C#N)c(O)[nH]c2=O)cc1`, the inhibition is reported as 86.6%.
In the case of `Cc1cccc(N=Nc2c(C)c(C#N)c(O)[nH]c2=O)c1`, the inhibition is reported as -1.05%.
With `Cc1ccc(C)c2[nH]c(=O)c(CN(CC3CCCO3)C(=S)NCc3ccco3)cc12` (centres undefined) the inhibition was 1.36%.
`c1ccc(COc2ccc(CNn3cnnc3)cc2)cc1` gave an inhibition of -2.39%.
For `COc1cccc(-c2nc(Oc3cccc(C)c3C)c3ccccc3n2)c1O`, the inhibition was -7.68%.
In the case of `Cc1nc(SCC(=O)NCc2ccccc2)c2oc3ccccc3c2n1`, the inhibition is reported as -1.12%.
`CCOC(=O)N1C2=NC(C(=O)OC)=C(C(=O)OC)[C@@H]3N(Cc4ccccc4)c4ccccc4[C@]23C[C@H]1C(=O)OC` showed an inhibition of -6.13%.
For `O=C(c1cn(-c2ccc(Cl)c(Cl)c2)nn1)C1CC1`, the inhibition was 12.8%.
`CN1CCN(c2ccc(C(=O)c3ccc(F)cc3)cc2)CC1` gave an inhibition of 1.19%.
Molecule `Cc1ccc(-n2cnnn2)cc1Cl` has an inhibition of -4.47%.
With `Cc1ccc(C(=O)c2cn(-c3ccc(F)c(Cl)c3)nn2)cc1` the inhibition was 0.59%.
`Cc1c(-n2c(O)c(C3=c4ccccc4=NC3=O)sc2=O)c(=O)n(-c2ccccc2)n1C` showed an inhibition of 1.59%.
`N/C(=N\OC(=O)c1cc(Cl)ccc1Cl)c1ccncc1` gave an inhibition of -3.7%.
`CS(=O)(=O)N(Cc1ccc(Cl)cc1)c1ccc(C(=O)N/N=C/c2cc3ccccc3nc2Cl)cc1` gave an inhibition of -6.17%.
Work on `Cc1ccc(-n2nnnc2SCC(=O)Nc2sccc2C#N)cc1` yielded an inhibition of 0.42%.
With `O=C(CN1C(=O)CCC1=O)NCC12CC3CC(CC(C3)C1)C2` the inhibition was 0.8%.
Molecule `Cc1ccc(N/C=C(\C#N)c2ccc(OCCCF)cc2)cc1` has an inhibition of 7.98%.
Work on `Cc1nc2ccccn2c1C(=O)N/N=C/c1ccc2c(c1)OCO2` yielded an inhibition of 1.58%.
Molecule `CCNC(=O)c1c(C)nc2ccccn12` has an inhibition of -9.74%.
With `Cc1nc2ccccn2c1C(=O)NCc1cccnc1` the inhibition was -10.5%.
With `CC(C)(C)c1ccc(C(=O)OCCNC(=O)c2c(Cl)nc3ccccn23)cc1` the inhibition was -10.6%.
For `CCC(CC)NC(=O)c1cc2c(C)nn(Cc3ccccc3Cl)c2s1`, the inhibition was -6.17%.
In the case of `O=C(NCc1ccc2c(c1)OCO2)c1cnc2ccccn2c1=O`, the inhibition is reported as -8.83%.
For `Cc1nn(Cc2ccccc2Cl)c2sc(C(=O)NC(C)(C)C)cc12`, the inhibition was 7.48%.
`COc1ccc(NC(=O)c2c(Cl)nc3ccccn23)cc1` showed an inhibition of -0.46%.
`COCCn1c(=O)[nH]c2cc(C(=O)NCC3CCCO3)ccc2c1=O` (centres undefined) showed an inhibition of -10.7%.
In the case of `COc1cc(C2NC(=O)NC(C)=C2C(C)=O)ccc1O` (centres undefined), the inhibition is reported as 5.67%.
For `COC(=O)c1ccccc1NC(=O)NCc1cccnc1`, the inhibition was 2.42%.
`CCCC(C)C(=O)Nc1ccc(Cl)cc1Cl` (centres undefined) gave an inhibition of -6.12%.
Molecule `Cc1ccc(NC(=O)CC(=O)NCCN2CCOCC2)cc1` has an inhibition of -6.87%.
Work on `CC(=O)c1ccc(OC(C)C)c(CSC(=N)N)c1` yielded an inhibition of -9.08%.
Work on `COc1ccccc1NS(=O)(=O)c1cccc(NC(=S)NCCN2CCOCC2)c1` yielded an inhibition of -2.29%.
In the case of `Cc1ccc2nc3c(c(Nc4ccc5c(c4)OCCO5)c2c1)CCC3`, the inhibition is reported as 59.8%.
For `c1ccc2c(Nc3ccc4c(c3)OCCO4)c3c(nc2c1)CCC3`, the inhibition was 21.9%.
For `CSc1snc(SCC(N)=O)c1C#N`, the inhibition was -4.47%.
Work on `N#Cc1c(SCC(N)=O)nsc1SCc1ccc(Cl)cc1` yielded an inhibition of -0.48%.
`C/C=C/C(=O)OCC(=O)Nc1cccc(Br)c1` showed an inhibition of -3.94%.
Work on `COc1ccc(NC(=O)C(C)Sc2nnc3c4c(nc(-c5ccc(OC)cc5)n23)CC(C)(C)OC4)cc1` (centres undefined) yielded an inhibition of 4.37%.
Molecule `CC(C)CNC(=S)N1CCN(Cc2ccc3c(c2)OCO3)CC1` has an inhibition of -8.68%.
`CCC(=O)Nc1ccc(NC(=O)c2cc3ccccc3o2)cc1` gave an inhibition of 8.98%.
`CCOC(=O)c1ccc(NC(=O)CNC(=O)c2ccccc2)cc1` gave an inhibition of 0.26%.
Molecule `COc1ccc(NC(=O)c2cc3ccccc3o2)cc1` has an inhibition of 8.56%.
Molecule `CCOC(=O)c1ccc(NC(=O)Nc2ccc(F)cc2)cc1` has an inhibition of -14.9%.
Molecule `Cc1ccc(NC(=O)c2cc3c(s2)CCCC3)cc1` has an inhibition of -5.85%.
In the case of `CCC1C(=O)N=C(SCC(=O)Nc2ccccc2)NC1=O` (centres undefined), the inhibition is reported as -8%.
For `COc1ccccc1NC(=O)c1ccc(NC(=O)c2cc3c(s2)CCC3)cc1`, the inhibition was 0.63%.
With `CCC1C(=O)N=C(SCC(=O)Nc2ccc(C(=O)OC)cc2)NC1=O` (centres undefined) the inhibition was 8.73%.
`COc1cccc(/C=N/NC(=O)CN(CCc2ccccc2)S(=O)(=O)c2ccc(NC(C)=O)cc2)c1` gave an inhibition of 0.86%.
For `COc1ccc(/C=N/NC(=O)c2cccnc2)cc1CN1CCc2cc(OC)c(OC)cc2C1C` (centres undefined), the inhibition was 1.27%.
With `Cc1cc(C)n2nc(C(=O)OCC(=O)c3cc(C)n(CC4CCCO4)c3C)nc2n1` (centres undefined) the inhibition was -11.1%.
With `CC(=O)c1ccc(NC(=O)N2C3CCC2CC(O)(c2cccnc2)C3)cc1` (centres undefined) the inhibition was -0.55%.
`CCOC(=O)c1ccc(-c2ccc(/C=N/NC(=O)CN(c3ccccc3Cl)S(C)(=O)=O)o2)cc1` gave an inhibition of 6.39%.
With `NNC(=O)c1cnn(-c2ccccc2)c1-n1cccc1` the inhibition was -3.69%.
`Cc1ccc(NC(=O)C(=O)NCc2ccc(/C=C(/C#N)C(=O)NCc3cccnc3)o2)cc1C` showed an inhibition of 0.05%.
`CCOC(=O)N1CCN(C(=O)CSCC(=O)N=c2sc3ccccc3n2C)CC1` gave an inhibition of -1.11%.
Work on `CCOC(=O)c1ccc(NC(=O)Nc2ccc(Cl)cn2)cc1` yielded an inhibition of -5.47%.
Molecule `CCOC(=O)c1ccc(NC(=O)COC)cc1` has an inhibition of 79.3%.
Work on `CC1CCC/C(=C\Nc2ccc(O)cc2)C1=O` (centres undefined) yielded an inhibition of -13%.
`CCOC(=O)Cc1nc2ccccc2[nH]1` showed an inhibition of -10.4%.
`CCOC(=O)c1ccc(NCc2nc3ccccc3n2C)cc1` gave an inhibition of 51.7%.
For `CCOC(=O)c1ccc(NC(=O)c2cc(F)c(F)cc2Cl)cc1`, the inhibition was 2.44%.
Molecule `CCCOC(=O)c1ccc(NC(=O)CC(C)(C)C)cc1` has an inhibition of -1.14%.
Work on `CC1CCC/C(=C\Nc2ccc(C(=O)O)cc2)C1=O` (centres undefined) yielded an inhibition of -6.3%.
Molecule `Cc1ccc(Nc2nc(C(=O)N3CCC(C(=O)N4CCN(C)CC4)CC3)cs2)cc1` has an inhibition of -9.19%.
Work on `O=C(NCC1CCCO1)c1sc2cc(Cl)ccc2c1Cl` (centres undefined) yielded an inhibition of 10.4%.
For `CCN1CCN(C(=O)c2nn(-c3ccc(C)cc3)c(=O)c3c2c2ccccc2n3C)CC1`, the inhibition was 1.02%.
`CC(=O)c1c(C)[nH]c(C(=O)CSc2nnc(-c3ccccc3)n2Cc2ccc3c(c2)OCO3)c1C` showed an inhibition of 0.21%.
`CN1CCC(N2CCN(c3cccc(C(F)(F)F)c3)CC2)CC1` showed an inhibition of -9.94%.
Work on `S=c1[nH]nc(Cc2ccccc2)n1-c1ccc(Cl)cc1` yielded an inhibition of -10.8%.
With `NNc1nc2ccc(Cl)cc2s1` the inhibition was 52.6%.
`Cn1c(=O)c2c(nc(N/N=C/c3cccs3)n2Cc2ccccc2)n(C)c1=O` showed an inhibition of 3.67%.
With `CCOC(=O)c1ccc(NC(=O)COc2ccccc2CNC2CCCC2)cc1` the inhibition was 11.1%.
In the case of `CCOC(=O)c1ccc(NC(=O)CNC(=O)C2CCCCC2)cc1`, the inhibition is reported as -1.48%.
For `CCOC(=O)c1ccc(NC(=O)CCC(=O)OC)cc1`, the inhibition was 72.2%.
Work on `CCOC(=O)c1ccc(NC(=O)C2CCN(S(=O)(=O)CC)CC2)cc1` yielded an inhibition of 51.8%.
Molecule `O=c1[nH]c(Nc2ccc(F)cc2)cc2ccccc12` has an inhibition of 3.27%.
In the case of `CCCOC(=O)c1ccc(NC(=O)C(CC)CC)cc1`, the inhibition is reported as 0.89%.
For `CCOC(=O)c1ccc(NC(=O)COc2ccccc2CNCCO)cc1`, the inhibition was 91.9%.
`O=c1[nH]c(Nc2ccccc2)cc2ccccc12` gave an inhibition of -8.22%.
For `COc1ccccc1NC(=O)CCC(=O)N/N=C(/C)c1ccc(C)cc1`, the inhibition was 0.52%.
`O=C(N/N=C/c1ccccn1)C(=O)N1CCCCCC1` gave an inhibition of -1.83%.
Work on `O=C(CSc1ncccn1)N1CCCc2ccccc21` yielded an inhibition of -8.67%.
`CCCCN(C(=O)c1c(C)[nH]c(C(=O)OCC)c1C)c1ccccc1` gave an inhibition of -3.19%.
For `COc1ccc(-n2c(=O)c3ccccc3n(CC(=O)c3ccccc3)c2=O)cc1OC`, the inhibition was -3.99%.
Molecule `C/C(=N\NC(=O)C1CC1(C)c1ccccc1)c1ccco1` (centres undefined) has an inhibition of 5.62%.
For `Cn1ncc(C#N)c1NC(=O)c1nn2cccnc2c1Cl`, the inhibition was 6.92%.
Molecule `Cc1ccc(C(=O)OCC(=O)NCC(F)(F)F)cc1C` has an inhibition of 9.6%.
Work on `O=C(CC1C(=O)NCCN1CC1CCCCC1)NCCc1ccc(F)cc1` (centres undefined) yielded an inhibition of -4.2%.
With `CCOC(=O)c1ccc(NC(=O)CN2C(=O)CCC2=O)cc1` the inhibition was -7.66%.
In the case of `Cc1ccc(C)c(NC(=O)Cc2coc3cc4c(cc23)CCC4)c1`, the inhibition is reported as 9.72%.
Work on `CCOC(=O)c1ccc(NC(=O)CNC(=O)C23CC4CC(CC(C4)C2)C3)cc1` yielded an inhibition of -2.81%.
`CCOC(=O)c1ccc(NS(C)(=O)=O)cc1` showed an inhibition of -0.25%.
In the case of `COC(=O)Cc1ccc(NC(=O)c2ccc(C(C)(C)C)cc2)cc1`, the inhibition is reported as 6.95%.
With `CC(=O)c1cccc(NC(=O)Cc2coc3cc4c(cc23)CCC4)c1` the inhibition was 6.34%.
`CCOC(=O)Cc1ccc(NC(=O)c2ccccc2Br)cc1` showed an inhibition of 7.37%.
`CCOC(=O)c1ccc(NC(=O)CN2C(=O)CNC2=O)cc1` showed an inhibition of -6.17%.
Work on `O=S(=O)(Cc1ccccc1)Cc1cnc(Cl)s1` yielded an inhibition of 4.1%.
Work on `CCCOCCc1nnc(N)s1` yielded an inhibition of 1.89%.
In the case of `Cc1cccc(OCCSc2cc(C)nc(N)n2)c1`, the inhibition is reported as 6.69%.

Source: PubChem BioAssay AID1626 (SRMLSC, 2009)
